# Many of the other results were omitted from the sample, so hits are more common in it than they were.
# RBX1-CUL1 inh = blocks human RBX1-Cullin-1 di-ubiquitin formation; P62877+Q13616; in vitro K48 di-Ub FRET, acceptor:donor ratio, 45 min; inhibition, % at 10 µM; 140,000 compounds, 0.6% hits; AID 1347404; in the data active means inhibition above about 25%
# Target sequence (P62877 whole entry, looked up): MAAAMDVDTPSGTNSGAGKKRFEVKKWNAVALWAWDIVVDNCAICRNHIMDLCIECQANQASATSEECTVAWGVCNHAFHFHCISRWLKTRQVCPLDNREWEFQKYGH
# Target sequence (Q13616 whole entry, looked up): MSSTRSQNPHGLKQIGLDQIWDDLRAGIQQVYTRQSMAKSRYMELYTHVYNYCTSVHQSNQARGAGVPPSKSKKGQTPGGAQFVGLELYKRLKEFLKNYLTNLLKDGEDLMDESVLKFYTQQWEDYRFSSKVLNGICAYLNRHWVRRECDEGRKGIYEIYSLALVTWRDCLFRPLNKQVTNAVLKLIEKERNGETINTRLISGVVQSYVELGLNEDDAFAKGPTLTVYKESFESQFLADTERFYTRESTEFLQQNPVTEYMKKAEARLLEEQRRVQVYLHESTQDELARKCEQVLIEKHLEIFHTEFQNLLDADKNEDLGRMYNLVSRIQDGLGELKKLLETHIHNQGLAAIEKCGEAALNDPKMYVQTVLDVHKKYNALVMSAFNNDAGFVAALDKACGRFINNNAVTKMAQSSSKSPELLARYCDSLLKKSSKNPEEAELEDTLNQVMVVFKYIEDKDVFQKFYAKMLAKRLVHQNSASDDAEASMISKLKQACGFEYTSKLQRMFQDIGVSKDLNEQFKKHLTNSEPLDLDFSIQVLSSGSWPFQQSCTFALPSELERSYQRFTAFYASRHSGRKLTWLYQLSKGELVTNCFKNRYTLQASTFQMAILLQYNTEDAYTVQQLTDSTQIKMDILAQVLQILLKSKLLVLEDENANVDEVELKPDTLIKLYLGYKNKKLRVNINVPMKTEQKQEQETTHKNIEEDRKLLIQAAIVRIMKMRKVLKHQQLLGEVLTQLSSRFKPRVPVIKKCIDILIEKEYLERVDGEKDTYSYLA
# Numbers without * were called inactive.
SMILES,RBX1-CUL1 inh
COc1ccc(Nc2c3c(nc4ccc(NC(=O)/C=C/c5cc(OC)c(OC)c(OC)c5)cc24)CCCC3)cc1OC,-3
O=C(O)CN1C(=O)/C(=C/c2ccccc2C(F)(F)F)SC1=S,-1
CCN=C1CC=C(Br)C=C(C(=O)/C=C/c2ccc(C(F)(F)F)cc2)C1=O,6
Cc1ccc(NC(=O)Cn2c(=O)n(Cc3ccco3)c(=O)c3ccc(C(=O)NC4CCCC4)cc32)c(C)c1,5
COc1ccc(-c2nc(S(=O)(=O)c3ccc(Cl)cc3)c(NCc3ccccc3)o2)cc1,-4
CC(C)(C)c1cc(/C=C2\N=C(SCc3ccccc3Cl)SC2=O)cc(C(C)(C)C)c1O,5
O=C1NN(c2ccc(F)c(Cl)c2)C(=O)/C1=C/c1ccc(-c2ccc(Cl)cc2)o1,-7
COc1ccc(C)cc1NC(=O)C1CCN(S(=O)(=O)Cc2ccccc2)CC1,4
O=C1c2ccc3c4c(ccc(c24)C(=O)N1CCO)C(=O)N(CCO)C3=O,-6
CCC(C(=O)N1CCN(c2cccc(C)c2C)CC1)n1nc(C)c2sc3ccccc3c2c1=O (configuration not stated),-5
CC(C)CCNC(=O)c1c2c(nc3ccccc13)C(=O)N(C1CCCCC1)C2,-2
CC1CN(C(=O)/C=C/c2ccc(F)cc2)C(C)CN1C(=O)/C=C/c1ccc(F)cc1 (configuration not stated),-2
COc1ccc2c(c1)cc1c(=O)n(CC(=O)NC(C)CCc3ccccc3)nc(C)n12 (configuration not stated),-4
C=CCc1cc(/C=c2/sc3n(c2=O)C(c2ccc(OC)cc2OC)C(C(=O)OCC)=C(C)N=3)cc(OC)c1O (configuration not stated),-6
Cc1ccc2cc(C3=C/C(=C/c4ccc(N5CCOCC5)o4)C(=O)O3)ccc2c1,96*
COc1ccc(-c2ccc(S(=O)(=O)N3CCCC3)cc2)cc1,1
C(=N\N(c1ccccc1)c1ccccc1)/c1ccco1,1
O=C(NCC(c1ccc2c(c1)OCO2)N1CCN(c2ccc(F)cc2)CC1)c1cccc([N+](=O)[O-])c1 (configuration not stated),2
COc1ccc2c(=O)c(Br)cccc2c1OC,3
CCOC(=O)C1=C(C)N=c2s/c(=C/c3cc(Br)c(O)cc3O)c(=O)n2C1c1ccc(OCC)cc1 (configuration not stated),66*
CCOC(=O)c1ccc(N=CC2N=C(c3ccc(Cl)cc3)OC2=O)cc1 (configuration not stated),4
CCc1cccc(C)c1NC(=O)Cn1nc(C)c2nn(-c3ccc(Cl)cc3)c(C)c2c1=O,-3
CCOc1ccccc1N1C(=O)c2ccc(C(=O)Nc3ccc(Br)cc3C(=O)O)cc2C1=O,-3
CCC12CN3CC(C)(CN(C1)C3c1c(C)n(C)c3ccccc13)C2=O (configuration not stated),-5
Cc1[nH][nH]c(=O)c1C(c1c(C)[nH][nH]c1=O)c1cn(Cc2ccccc2Cl)c2ccccc12,68*
SMILES,RBX1-CUL1 inh
COc1cccc(OC)c1-c1cnnc(N(C)Cc2n[nH]c3c2CCCC3)n1,12
CCCOC(=O)c1cc(-c2ccc(/C=C3/C(=O)NN(c4ccc(CC)cc4)C3=O)o2)ccc1Cl,11
C1=C(c2ccc(-c3ccccc3)cc2)N2C(=NN=C(c3ccccc3)C2c2ccccc2)S1 (configuration not stated),-18
CC1=C(C#N)C(=O)NC(=O)/C1=C/c1ccc(-c2ccc(Cl)c(C(=O)OC(C)C)c2)o1,86*
COc1cc(Cl)c(NS(=O)(=O)c2cc(-c3cc(C)no3)ccc2OC)c(OC)c1,10
N#Cc1ccccc1CN1C(=O)S/C(=C/c2ccc(-c3ccc(Cl)c(C(=O)O)c3)o2)C1=O,42*
O=C(NC1(C(Cl)(Cl)Cl)Oc2cc(Cl)c(Cl)cc2O1)Sc1ccccc1,49*
CC(C)(C)c1ccc(CN2CCN(c3ccnc4cc(Cl)ccc34)CC2)cc1,1
COc1cc(Cl)c(C)cc1NC(=O)Cn1cc(S(=O)(=O)N2CCN(c3ccccc3F)CC2)c2ccccc2c1=O,3
O=C(O)CCC(C(=O)O)N1C(=O)/C(=C/c2cccc(Br)c2)SC1=S (configuration not stated),-3
COc1ccc(NC(=O)CCn2nc(-c3ccccc3OC)c3c(C)cc(C)nc32)cc1,3
Cc1sc2nc(-c3ccc(-c4ccc(C(=O)O)cc4)o3)[nH]c(=O)c2c1C,-2
CC1=NOC(=O)/C1=C\c1cccs1,9
CN(Cc1n[nH]c2c1CCCCC2)C(=O)Cn1cc(NC(=O)CCOc2ccccc2)cn1,5
COc1ccc2cc(Br)ccc2c1CC(=O)Nc1ccccn1,-1
COc1ccc(Br)cc1CNc1ccc2[nH]c(=O)[nH]c2c1,1
O=C1NN(c2ccc(I)cc2)C(=O)/C1=C\c1ccc(O)c(O)c1,106*
O=C(Oc1cc(=O)n(-c2ccccc2)c2c1CCCC2)c1ccccc1,5
CC(=O)Nc1ccc(N2N=C(C)/C(=C/c3ccccc3)C2=O)cc1,41*
Cc1cc(-c2csc(C)c2)cs1,3
O=C1CCCCC1C(Nc1ccc(Br)cc1)c1ccccc1 (configuration not stated),-9
Cc1cc(=O)oc2c3c(ccc12)OC(=O)/C3=C\c1ccc(O)cc1,-6
Cc1ccccc1CC(=O)NC1CCCN(C2CCN(C)CC2)C1 (configuration not stated),10
COc1ccc(Br)cc1/C=C1\SC(=O)N(Cc2ccc(F)cc2)C1=O,1
O=C1Nc2ccc(Br)cc2C1=Cc1nc2ccccc2c(=O)n1Cc1ccccc1,-4
SMILES,RBX1-CUL1 inh
Cc1cccc(N2NC(=O)/C(=C/c3ccccc3)C2=O)c1,-9
CCCC(C(=O)O)N1C(=O)/C(=C/c2ccc(F)cc2)SC1=S (configuration not stated),7
CCN=C1CC=CC=C(C(=O)/C=C/c2ccccc2Br)C1=O,36*
O=C1NC(=S)N(c2ccc(Br)cc2)C(=O)/C1=C/c1ccc(Sc2nc3ccccc3[nH]2)o1,108*
Cc1ccc(C)c(N2CCN(C(=O)CCc3nnc4n(CC(C)C)c(=O)c5ccccc5n34)CC2)c1,-6
O=C(Nc1cc([N+](=O)[O-])ccc1Cl)c1cc(C(=O)Nc2cc([N+](=O)[O-])ccc2Cl)cc([N+](=O)[O-])c1,11
O=C1NN(c2ccc(I)cc2)C(=O)/C1=C\c1ccc(Br)cc1,59*
Cc1cc(C=C2C(=O)c3ccccc3C2=O)ccc1N1CCCC1,11
CC(=O)N1CCN(S(=O)(=O)c2ccc(C(=O)O)cc2)CC1,8
O=C(O)c1ccc(/C=c2/sc3n(c2=O)C(c2cccs2)C2=C(N=3)c3ccccc3CC2)cc1 (configuration not stated),56*
COc1ccccc1C1NCCS1 (configuration not stated),33*
CCN=C1CC=CC=C(C(=O)/C=C/c2ccc(C#N)cc2)C1=O,-2
CCCCCCOC(=O)C(CCCCN1C(=O)c2ccccc2C1=O)N1C(=O)c2ccccc2C1=O (configuration not stated),5
CCOC(=O)N1CC=C2C(C#N)C(=N)C(C#N)(C#N)[C@H](c3cccc(F)c3)[C@H]2C1 (some centres not stated),6
COC(=O)c1cccc(-c2ccc(/C=C3/C(=O)NN(c4cccc(Cl)c4)C3=O)o2)c1,11
CCn1cc2nc(SCC(=O)Nc3ccc(OC)c(OC)c3)n(Cc3ccc(Cl)cc3)c(=O)c2n1,-2
O=C(O)CSc1ccc(Cl)cc1,1
C=CCN1C(=O)C(C#N)=C(C)/C(=C\c2ccc(-c3ccc(Cl)c(C(=O)OC(C)C)c3)o2)C1=O,2
CN(C)/C=C1\C(=O)N(c2c(Cl)cccc2Cl)c2cc(C=C(C#N)C#N)ccc21,34*
CCc1ccc2oc(-c3cc(NC(=O)C(C)C)cc(C)c3O)nc2c1,-1
O=c1cc(N2CCCCC2)cnn1CC1COc2ccccc2O1 (configuration not stated),-1
CCC(C)NC(=O)c1c2nc3ccccc3nc2n2c1[nH]c(=O)c1ccccc12 (configuration not stated),53*
CCOC(=O)C1=C(C)N=c2s/c(=C/c3ccsc3)c(=O)n2C1c1ccc(OC)cc1 (configuration not stated),2

# Screens deposited in PubChem by Pan Lab, Icahn School of Medicine at Mount Sinai.
